Experimental findings from PubChem BioAssay (Tox21) are described below.

The structures appear in SMILES notation. Active and inactive are the calls of the source. A call without a number means that no potency is given here. Calls follow the shape of the full dose curve.
Potency is read from the fitted curve at half-maximal effect.

In the experiment the target is Gonadotropin-releasing hormone receptor (Homo sapiens) (UniProt P30968). In words: Human gonadotropin-releasing hormone receptor (GnRHR) small molecule agonists, calcium flux assay in GnRHR-HEK293 cells (AID 1920063). Also: nearly all actives have a fitted effect of over 35% in size. The conditions noted are these: calcium flux fluorescence, agonist mode; series mostly up to 57.6 µM. The source says: National Center for Advancing Translational Sciences [NCATS]
Chain of Gonadotropin-releasing hormone receptor (Homo sapiens) (P30968 whole entry, looked up): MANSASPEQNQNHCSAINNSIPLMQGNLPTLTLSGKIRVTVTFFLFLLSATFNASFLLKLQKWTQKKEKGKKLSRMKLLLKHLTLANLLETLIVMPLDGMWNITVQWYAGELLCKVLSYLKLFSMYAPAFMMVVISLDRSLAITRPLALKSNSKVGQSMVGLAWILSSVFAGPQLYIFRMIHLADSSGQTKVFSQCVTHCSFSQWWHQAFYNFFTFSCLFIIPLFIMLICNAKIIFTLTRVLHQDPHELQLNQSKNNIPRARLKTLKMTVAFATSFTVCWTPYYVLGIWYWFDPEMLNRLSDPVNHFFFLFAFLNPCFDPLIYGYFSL
Division of Preclinical Innovation [DPI]
U.S. Environmental Protection Agency [EPA]
National Institutes of Environmental Health Sciences [NIEHS]
National Toxicology Program [NTP]
U.S. Food and Drug Administration [FDA]
Gonadotropin-releasing hormone receptor (GnRHR) is a G-protein-coupled receptor (GPCR) and acts (through phospholipase C) to increase intracellular inositol trisphosphate and then release intracellular calcium stores. Cell-based GnRHR-Hek293 calcium influx assay is using HEK293 cells that have been genetically engineered to express the human GnRHR, which activity can be measured by calcium signaling. A compound/drug can activate (agonist) GnRHR that can be monitored by levels of intracellular calcium.
GnRHR-HEK293 cells developed by Codex Corp contain human GnRHR reporter gene, which was stably integrated into HEK 293 cells. The compound activation can be detected by fluorescence intensity via calcium flux assay. This cell line has been used to screen the Tox21 10K compound library to identify GnRHR agonists.
GnRHR-Hek293 cells were dispensed at 1500cells/4uL/well in 1536-well black wall/clear bottom plates using a multidrop dispenser. After the assay plates were incubated at a 37 C/5% CO2 incubator for 18 hours, 4 uL of Calcium Dye Solution was added to each well. The plates were incubated at 37 C for 1 hour. For agonist mode, 23 nL of compounds dissolved in DMSO, positive controls or DMSO only was transferred to the assay plate by a pin tool station. The fluorescence intensity in the plates was measured using FDSS 7000EX kinetic plate reader with a filter set of Ex/Em=480/540 for 3 min at 1 sec intervals. Each test compound was measured at 15 concentrations and in triplicates.
(In general: A change in cytosolic calcium serves as a functional read-out for many receptors and channels.)
On to `COC=O`, for which the activity change is -1.66% [at 5.22 µM, hits give high values] (inactive).
As for `CCC(C)n1ncn(-c2ccc(N3CCN(c4ccc(OC[C@H]5CO[C@](Cn6cncn6)(c6ccc(Cl)cc6Cl)O5)cc4)CC3)cc2)c1=O` (stereo not given in full), the Potency entry is “inactive”.
For `Brc1cc(Br)c(Oc2cc(Br)c(Br)cc2Br)cc1Br`, the Potency result is “inactive”.
For the compound `C/C(CC(C)C)=N\O`, the Potency entry is “inactive”.
For `C=C[Si](OCC)(OCC)OCC`, the Potency entry was “inactive”.
Still for that read-out and setting: for `Cc1nnc(SCC2=C(C(=O)O)N3C(=O)[C@@H](NC(=O)Cn4cnnn4)[C@H]3SC2)s1` the value was “inactive”; for `c1ccc(OCc2ccc(CCCN3CCOCC3)cc2)cc1`, “inactive”; for `CNCC(O)c1ccc(O)c(O)c1` (stereo not given), 0.0425 µM (active).
Turning to `CCCCOC(=O)c1ccccc1C(=O)OCC(CC)CCCC` (stereo not given), the Potency entry was “inactive”.
Consider `c1ccc2occc2c1`, for which the Potency result is “inactive”.
Consider `CO`, for which the Potency result is “inactive”.
Same read-out and setting: under `C=C(C)[C@@H]1CC=C(C)C(=O)C1` stands “inactive”; under `C=CC(=C)CCC=C(C)C`, “inactive”.
As to `O=C1NCCN1`, the Potency entry was “inactive”.
The same measure, in the same setting: under `NC(CSCC(=O)O)C(=O)O` (stereo not given) stands “inactive”.
With `CCc1cc(C2=C(C(=O)O)N(c3ccccc3C(F)(F)F)S(=O)(=O)c3ccccc32)cc2c1OCO2`, the Potency result was “inactive”.
As for `C[C@H]1C[C@H]2[C@@H]3CCC4=CC(=O)C=C[C@]4(C)[C@@]3(Cl)[C@@H](O)C[C@]2(C)[C@@]1(O)C(=O)CO`, the Potency entry is “inactive”.
On the same count and under the same terms, for `C=Cc1ccc(C(C)(C)C)cc1` the value was “inactive”; for `CN1CCC[C@@H]1c1cccnc1`, “inactive”.
For `C#C[C@]1(OC(C)=O)CC[C@H]2[C@@H]3CCC4=C/C(=N/O)CC[C@@H]4[C@H]3CC[C@@]21CC`, the Potency result is “inactive”.
`Cc1ccc(Nc2nccc(N(C)c3ccc4c(C)n(C)nc4c3)n2)cc1S(N)(=O)=O`: the Potency entry is “inactive”.
As to `CC(CCc1ccc2c(c1)OCO2)NN` (stereo not given), the Potency result was “inactive”.
Regarding `O=C1NC(=O)C2CC=CCC12` (stereo not given), the Potency result is “inactive”.
For `N[C@@H](CCC(=O)N[C@@H](CS)C(=O)NCC(=O)O)C(=O)O`, the activity change was 2.39% [at 11.8 µM, hits give high values] (inactive).
Turning to `CC(COc1ccccc1)NN` (stereo not given), the Potency entry was “inactive”.
The same measure, in the same setting: under `C#CCN(C)CCCOc1ccc(Cl)cc1Cl` stands “inactive”.
Regarding `CC(C)CCC(=O)CCC(C)C`, the Potency result was “inactive”.
Regarding `CN(C)CCC(c1ccc(Cl)cc1)c1ccccn1` (stereo not given), the Potency result was “inactive”.
As for `CC(C)OC(=O)OCOP(=O)(CO[C@H](C)Cn1cnc2c(N)ncnc21)OCOC(=O)OC(C)C`, the Potency result is “inactive”.
`Cc1cccc(Br)c1`: the Potency entry was “inactive”.
`N=C1N=C(N)c2cc3ccccc3cc21`: the Potency result is “inactive”.
Consider `C=C(C)C(=O)OCCCCCCCCCCCCCCCCCC`, for which the activity change is 1.34% [at 11.8 µM, hits give high values] (inactive).
In the case of `C=CC(=O)NC(C)(C)C`, the Potency result is “inactive”.
`CCCCNc1cc(C(=O)O)cc(S(N)(=O)=O)c1Oc1ccccc1`: the Potency result is “inactive”.
Take `CCCCC(CC)COP(=O)(O)O` (stereo not given): the Potency entry is “inactive”.
On to `CCCN(CCc1cccs1)[C@H]1CCc2c(O)cccc2C1`, for which the Potency entry was “inactive”.
On to `OCCN(CCO)c1nc(N2CCCCC2)c2nc(N(CCO)CCO)nc(N3CCCCC3)c2n1`, for which the Potency is 15.1 µM (active).
As to `O=[N+]([O-])c1cccc(Cl)c1Cl`, the Potency result is “inactive”.
Take `CC[C@]12CCCN3CCc4c(n(c5ccccc45)C(=O)C1)[C@@H]32`: the Potency result was “inactive”.
Same read-out and setting: for `O=C(O)CNC(=O)c1ccccc1` the value was “inactive”.
